We go through 8 molecules from PubChem BioAssay (NCATS).

In experiment [1] the target is Thyrotropin receptor (Homo sapiens) (UniProt P16473). Description: qHTS Assay for Antagonists of the Thyroid Stimulating Hormone Receptor (AID 488980). Note: series mostly up to about 58 µM; 0% is about no effect. In a few lines:
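TSHR-transfected HEK293 cells (2000/well) in HEPES-buffered HBSS with 70 uM RO 20-1724 were stimulated with 4 nM TSH (EC80, final) in the presence of compound. cAMP was measured by HTRF competition after lysis and 30 min at RT.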
(In general: Quantitative high-throughput screening tests each substance at several concentrations.)

Experiment [2] addresses D(1A) dopamine receptor (Homo sapiens) (UniProt P21728). In words: HTS Assay for Allosteric Agonists of the Human D1 Dopamine Receptor: Primary Screen for Agonists (AID 488981). Note: 0% is about no effect. In a few lines:
(§1)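 Calcium flux in an inducible, force-coupled HEK293 Trex D1 line (overnight at 30 C): agonist mode is the 180 s kinetic read after compound; potentiator mode is the following 180 s read after dopamine at EC20.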

Experiment [3] has the same target. Description: HTS Assay for Allosteric Agonists of the Human D1 Dopamine Receptor: Primary Screen for Potentiators (AID 488982). Note: 0% is about no effect. Put shortly:
as §1

Experiment [4] has the same target. In words: HTS Assay for Allosteric Agonists of the Human D1 Dopamine Receptor: Primary Screen for Antagonists (AID 488983).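 Note: calcium flux response to an EC80 dopamine challenge measured with no-wash dye; % is set by controls: 0 for no effect and ±100 for the full control effect; nearly all actives have a fitted effect of over 65% in size.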 Put shortly:
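Kinetic fluorescence at 1 cycle/sec tracked intracellular calcium in force-coupled, tetracycline-inducible HEK293 T-REx D1 cells. Loss of response to an EC80 dopamine dose, given 180 s after compound, marked antagonists.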

Experiment [5] in a line: Validation screen for small molecules that induce genotoxicity in human embryonic kidney (HEK293T) cells expressing luciferase-tagged ELG1 (AID 493106). Note: 0% is about no effect. Put shortly:
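Cells were dispensed at 2,000 per well, then 23 nL compound or DMSO was pinned in. After 16 hr at 37 °C and 5% CO2, ONE-Glo reagent was added. Luciferase activity was measured following 30 min at room temperature.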

Experiment [6] has as its target ATPase family AAA domain-containing protein 5 (Homo sapiens) (UniProt Q96QE3). Description: Validation screen for small molecules that inhibit ELG1-dependent DNA repair in human embryonic kidney (HEK293T) cells expressing luciferase-tagged ELG1 (AID 493107). Note: nearly all actives have a fitted effect of over 70% in size. Note: potency is the fitted concentration of half-maximal effect. Put shortly: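 Cells are dispensed in 1536-well format, then 5-fluorouridine and compound are pinned in. After a 16 hr incubation at 37 °C and 5% CO2, ONE-Glo is added and luciferase measured on a CCD imager.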

Experiment [7] concerns the target Thyrotropin-releasing hormone receptor (Homo sapiens) (UniProt P34981). Description: qHTS for Small Molecule Agonists and Allosteric Enhancers of Human TRH Receptor: Validation Screen for Agonists (AID 493127;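 active = calcium activation more than 3 SD above the typical response in the agonist read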;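 note: intracellular calcium rise by fluo-8 fluorescence before TRH EC20 addition; 0% is about no effect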). Conditions: TRH receptor agonist cell assay; at 2 µM; stronger effect = higher value. Put shortly: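 Compounds are added by online pintool to dye-loaded TRHR cells while fluorescence is recorded every second. A rise in calcium signal during the agonist read marks activation; a later 10 nM TRH addition (EC20) serves the separate enhancer mode.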

The target in experiment [8] is Galactokinase (Homo sapiens) (UniProt P51570). Description: qHTS Validation Assay for Inhibitors of Human Galactokinase (GALK) (AID 493189). Note: 0% is about no effect. Put shortly: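 GALK (5 nM) with 35 uM ATP and 100 uM galactose in HEPES pH 8.0 with MgCl2, NaCl, DTT and BSA. Reaction ran 1 h at room temperature. Residual ATP read by Kinase-Glo Plus luminescence.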
The target in experiment [9] is Peptidyl-prolyl cis-trans isomerase NIMA-interacting 1 (Homo sapiens) (UniProt Q13526). Description: qHTS Validation Assay to Find Inhibitors of Pin1 (AID 504536; active = well fitted inhibition curve with a large enough effect in the polarisation, with a control signal flat, not every such curve was filed as active; the % refers to the polarisation;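 note: 0% = full Pin1 enzyme wells and -100% = no-enzyme wells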). Put shortly:
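Fluorescence polarization competition: compounds (titration) displace HiFluor-488-labeled Pin1-1b peptide from Pin1 (0.3 uM final) in pH 7.5 HEPES buffer with DTT, 10 min at room temperature; %Activity normalized to no-enzyme wells, curves fitted.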

The target in experiment [10] is Phosphoglycerate kinase, glycosomal (Trypanosoma brucei brucei) (UniProt P07378). Description: qHTS Validation Assay to Find Inhibitors of Phosphoglycerate Kinase (AID 504547).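 Note: control wells lack PGK and mark full inhibition.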 In a few lines: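 Luminescence end-point (Kinase-Glo Plus, 10 min) after a 60 min room-temperature coupled reaction. GAPDH at 100nM final supplies 1,3-BPG to PGK. Buffer: 100mM TEA pH 7.6, 5mM MgCl2, 0.01% Tween-20. Wells lacking PGK served as controls.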

The nature of experiment [11]: Inducers of the Endoplasmic Reticulum Stress Response (ERSR) in human glioma: Validation (AID 504836). Note: 0% is about no effect. In a few lines: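 ERSR induction read as luciferase luminescence (Bright-Glo, 10 min at room temperature) in stably transfected human U87-MG glioma cells exposed to compounds for 16 h, using GRP78 as sensor.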
For experiment [12], the target named is DNA dC->dU-editing enzyme APOBEC-3G (Homo sapiens) (UniProt Q9HC16). In words: qHTS for inhibitors of Vif-A3G interactions: Validation (AID 588379). Note: 0% is about no effect. In a few lines:
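Yellow fluorescence (Ex 488, Em 500-530) of Vif-coexpressing HeLa A3G-eYFP cells, scanned by Acumen cytometer, reports blocked A3G degradation. Cells plated at 700/well overnight at 37 deg C before compound addition, then a further overnight compound incubation at 37 deg C.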

Experiment [13] in a line: Nrf2 qHTS screen for inhibitors: Validation (AID 493153; active = well fitted inhibition curve with a large enough effect in the main read-out, with a control signal flat, not every such curve was filed as active). Conditions: Potency: luciferase luminescence; viability change: measured here: cytotoxicity max response. In a few lines:
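A549 ARE_Fluc, 5% FBS OPTI-MEM; cpd titration, 18-24 h, 37°C/5% CO2. Read 1: CellTiter-Fluor (Ex 405/Em 525), cytotox. Read 2: luciferase lum, Nrf2 activity.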

The nature of experiment [14]: Validation screen for small molecules that induce DNA re-replication in SW480 colon adenocarcinoma cells (AID 504364). Note: 0% is about no effect. In a few lines:
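Image-based qHTS: compounds were incubated with SW480 cells for 48 hr, nuclei stained with Hoechst, and per-nucleus fluorescence intensity scanned to flag cells with excess DNA content.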

Experiment [15] has as its target Ubiquitin carboxyl-terminal hydrolase 1 (Homo sapiens) (UniProt O94782). Description: Inhibitors of USP1/UAF1: Pilot qHTS (AID 504865).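 Note: rhodamine fluorescence freed from ubiquitin-rhodamine substrate followed over time; top concentration of the series differs between compounds; % is set by controls: 0 for no effect and ±100 for the full control effect; nearly all actives have a fitted effect of over 35% in size.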 Put shortly: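 USP1/UAF1 complex at 1 nM preincubated 15 min at room temperature with compound, then Ub-Rho substrate added at 150 nM final. Fluorescence (480/540 nm) read kinetically in 50 mM HEPES pH 7.8, 0.5 mM EDTA, 1 mM TCEP, 0.1 mg/ml BSA, 0.01% Tween-20.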

The target of experiment [16] is Estrogen receptor (Homo sapiens) (UniProt P03372). In words: qHTS assay for small molecule antagonists of estrogen receptor alpha signaling (AID 588513; active = well fitted curve in the direction sought with a large enough effect in the signal ratio, with a control signal flat, not every such curve was filed as active; the % refers to the signal ratio; note: % is set by controls: 0 for no effect and ±100 for the full control effect). Put shortly: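 ER-alpha-UAS-bla GripTite HEK 293 cells in 2% charcoal/dextran-treated FBS medium; compounds titrated (1:2, duplicate), then stimulated with 0.5 nM 17-beta-estradiol for 18 h at 37C. CCF4 beta-lactamase fluorescence; Hill-fit IC50 and efficacy.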

For experiment [17] the target is unchanged. In words: qHTS assay for small molecule agonists of estrogen receptor alpha signaling (AID 588514; calls by dose curve;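 note: 0% = vehicle only and 100% = reference agonist; nearly all actives have a fitted effect of over 70% in size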). In a few lines: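 Efficacy is expressed against 20 nM 17-beta-estradiol (100%) and DMSO basal (0%); EC50 from Hill equation. Assay: beta-lactamase reporter in ER-alpha-UAS-bla HEK 293 cells, 18 h compound incubation, CCF4 detection.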
In experiment [18] the target is ATP-dependent 6-phosphofructokinase (Trypanosoma brucei brucei) (UniProt O15648). In words: qHTS Assay to Find Inhibitors of T. brucei phosphofructokinase: hit validation (AID 492961).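 Note: luminescence reports ADP formed as PFK phosphorylates fructose-6-phosphate with ATP; series mostly up to about 51 µM; % is set by controls: 0 for no effect and ±100 for the full control effect.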 In a few lines:
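ADP-Glo luminescence read-out of ADP formed by 1.25 nM PFK from 0.1 mM ATP and 0.5 mM F6P (TEA pH 8.0, 45 min, RT). Compounds titrated; activity normalized to no-enzyme and full-enzyme controls.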

Experiment [19] addresses Androgen receptor (Homo sapiens) (UniProt P10275). Description: qHTS assay for small molecule agonists of androgen receptor signaling (AID 588515; active = well fitted curve in the direction sought with a large enough effect in the signal ratio, with a control signal flat; the % refers to the signal ratio; note: % is set by controls: 0 for no effect and ±100 for the full control effect). Particulars: AR-UAS-bla HEK293, beta-lactamase ratio, agonist 16 h; stronger effect = higher value. In a few lines:
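Stimulation of an AR-responsive β-lactamase reporter in GripTite HEK293 cells was measured after 16 h compound exposure at 37 °C, via CCF4 fluorescence after 2 h RT. EC50 from Hill fits, normalized to R1881 at 30 nM.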

Experiment [20] shares this target. Description: qHTS assay for small molecule antagonists of androgen receptor signaling (AID 588516; active = well fitted curve in the direction sought with a large enough effect in the signal ratio, with a control signal flat, not every such curve was filed as active; the % refers to the signal ratio; note: % is set by controls: 0 for no effect and ±100 for the full control effect). In a few lines: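 AR-UAS-bla GripTite HEK 293 cells (2000/well) treated with compound titrations plus 10 nM R1881 for 16 h at 37C. Beta-lactamase read by CCF4 FRET (460/530 nm); IC50 from Hill fits, normalized to R1881 and DMSO control wells.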

Records with an inconclusive call do not appear. The source made the active and inactive calls. Unless noted, calls come from the whole dose curve; as a rule, active = well fitted curve in the direction sought with a large enough effect; inconclusive = small, poorly fitted or top-dose-only effect, or another doubt; inactive = no such curve, though single readings can be large; an effect the other way counts as inactive or inconclusive.

Sequence of Phosphoglycerate kinase, glycosomal (Trypanosoma brucei brucei) (P07378 whole entry, looked up): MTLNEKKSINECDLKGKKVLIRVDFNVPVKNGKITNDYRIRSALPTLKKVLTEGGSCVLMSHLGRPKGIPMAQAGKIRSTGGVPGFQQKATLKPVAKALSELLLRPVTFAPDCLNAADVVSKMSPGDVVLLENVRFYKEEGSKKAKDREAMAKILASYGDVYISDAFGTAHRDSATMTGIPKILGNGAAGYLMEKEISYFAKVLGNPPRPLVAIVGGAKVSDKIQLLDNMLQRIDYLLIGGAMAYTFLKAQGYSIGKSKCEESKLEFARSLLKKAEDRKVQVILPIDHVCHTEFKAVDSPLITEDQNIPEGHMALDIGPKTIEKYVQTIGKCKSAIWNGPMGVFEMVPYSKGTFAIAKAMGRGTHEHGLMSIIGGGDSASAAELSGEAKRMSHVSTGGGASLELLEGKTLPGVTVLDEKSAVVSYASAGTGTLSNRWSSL
Sequence of D(1A) dopamine receptor (Homo sapiens) (P21728 whole entry, looked up): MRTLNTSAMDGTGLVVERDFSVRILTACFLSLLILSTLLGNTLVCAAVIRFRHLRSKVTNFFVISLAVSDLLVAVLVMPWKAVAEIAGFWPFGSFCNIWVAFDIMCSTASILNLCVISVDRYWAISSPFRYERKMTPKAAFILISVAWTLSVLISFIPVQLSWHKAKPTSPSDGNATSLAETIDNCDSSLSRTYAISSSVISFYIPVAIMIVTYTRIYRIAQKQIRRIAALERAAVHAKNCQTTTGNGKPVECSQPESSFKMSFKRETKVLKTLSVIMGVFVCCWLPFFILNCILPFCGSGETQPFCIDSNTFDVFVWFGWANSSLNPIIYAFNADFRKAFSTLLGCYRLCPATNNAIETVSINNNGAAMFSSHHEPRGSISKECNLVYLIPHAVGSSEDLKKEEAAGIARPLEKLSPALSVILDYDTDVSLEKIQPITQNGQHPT
Sequence of DNA dC->dU-editing enzyme APOBEC-3G (Homo sapiens) (Q9HC16 whole entry, looked up): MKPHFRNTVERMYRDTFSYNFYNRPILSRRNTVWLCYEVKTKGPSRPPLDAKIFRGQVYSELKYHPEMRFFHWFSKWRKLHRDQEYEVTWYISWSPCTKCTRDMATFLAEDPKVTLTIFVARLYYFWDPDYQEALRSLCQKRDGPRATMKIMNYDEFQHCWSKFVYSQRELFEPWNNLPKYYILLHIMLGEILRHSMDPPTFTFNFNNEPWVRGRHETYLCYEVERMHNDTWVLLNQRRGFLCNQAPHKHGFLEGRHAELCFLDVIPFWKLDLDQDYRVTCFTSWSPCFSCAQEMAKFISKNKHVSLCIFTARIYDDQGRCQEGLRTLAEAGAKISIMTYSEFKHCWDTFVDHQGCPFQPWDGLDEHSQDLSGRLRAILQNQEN
Sequence of Ubiquitin carboxyl-terminal hydrolase 1 (Homo sapiens) (O94782 whole entry, looked up): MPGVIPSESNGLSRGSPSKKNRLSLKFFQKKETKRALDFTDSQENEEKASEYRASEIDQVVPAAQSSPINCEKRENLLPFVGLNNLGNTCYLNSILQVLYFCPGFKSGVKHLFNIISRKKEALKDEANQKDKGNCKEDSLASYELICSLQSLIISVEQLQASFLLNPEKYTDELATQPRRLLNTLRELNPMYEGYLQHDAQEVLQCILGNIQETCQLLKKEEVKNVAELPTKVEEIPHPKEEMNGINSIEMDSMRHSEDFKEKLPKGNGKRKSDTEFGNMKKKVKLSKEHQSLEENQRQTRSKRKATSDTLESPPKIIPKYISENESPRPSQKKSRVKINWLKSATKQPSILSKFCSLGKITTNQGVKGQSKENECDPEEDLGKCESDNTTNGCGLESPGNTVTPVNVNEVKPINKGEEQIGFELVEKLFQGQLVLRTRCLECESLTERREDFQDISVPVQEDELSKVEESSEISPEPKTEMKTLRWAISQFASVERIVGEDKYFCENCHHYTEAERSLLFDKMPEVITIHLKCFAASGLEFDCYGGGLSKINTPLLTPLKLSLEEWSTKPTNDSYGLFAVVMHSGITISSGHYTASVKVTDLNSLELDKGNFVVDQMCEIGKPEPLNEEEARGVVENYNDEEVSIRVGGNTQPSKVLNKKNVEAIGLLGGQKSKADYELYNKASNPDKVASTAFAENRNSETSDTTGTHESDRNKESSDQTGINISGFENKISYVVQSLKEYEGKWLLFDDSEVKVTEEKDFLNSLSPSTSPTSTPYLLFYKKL
Sequence of Thyrotropin-releasing hormone receptor (Homo sapiens) (P34981 whole entry, looked up): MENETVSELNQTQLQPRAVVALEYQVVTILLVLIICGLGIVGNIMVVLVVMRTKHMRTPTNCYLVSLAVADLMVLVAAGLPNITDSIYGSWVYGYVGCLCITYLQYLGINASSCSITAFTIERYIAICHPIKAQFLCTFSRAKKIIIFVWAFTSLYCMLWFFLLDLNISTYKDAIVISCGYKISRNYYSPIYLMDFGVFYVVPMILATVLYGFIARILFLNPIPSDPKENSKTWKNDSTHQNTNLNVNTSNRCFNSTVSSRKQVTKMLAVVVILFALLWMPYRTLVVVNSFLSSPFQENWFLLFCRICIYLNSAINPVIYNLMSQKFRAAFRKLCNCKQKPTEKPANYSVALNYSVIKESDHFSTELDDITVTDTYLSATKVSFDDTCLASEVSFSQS
Sequence of ATPase family AAA domain-containing protein 5 (Homo sapiens) (Q96QE3 whole entry, looked up, the tested form may be a part): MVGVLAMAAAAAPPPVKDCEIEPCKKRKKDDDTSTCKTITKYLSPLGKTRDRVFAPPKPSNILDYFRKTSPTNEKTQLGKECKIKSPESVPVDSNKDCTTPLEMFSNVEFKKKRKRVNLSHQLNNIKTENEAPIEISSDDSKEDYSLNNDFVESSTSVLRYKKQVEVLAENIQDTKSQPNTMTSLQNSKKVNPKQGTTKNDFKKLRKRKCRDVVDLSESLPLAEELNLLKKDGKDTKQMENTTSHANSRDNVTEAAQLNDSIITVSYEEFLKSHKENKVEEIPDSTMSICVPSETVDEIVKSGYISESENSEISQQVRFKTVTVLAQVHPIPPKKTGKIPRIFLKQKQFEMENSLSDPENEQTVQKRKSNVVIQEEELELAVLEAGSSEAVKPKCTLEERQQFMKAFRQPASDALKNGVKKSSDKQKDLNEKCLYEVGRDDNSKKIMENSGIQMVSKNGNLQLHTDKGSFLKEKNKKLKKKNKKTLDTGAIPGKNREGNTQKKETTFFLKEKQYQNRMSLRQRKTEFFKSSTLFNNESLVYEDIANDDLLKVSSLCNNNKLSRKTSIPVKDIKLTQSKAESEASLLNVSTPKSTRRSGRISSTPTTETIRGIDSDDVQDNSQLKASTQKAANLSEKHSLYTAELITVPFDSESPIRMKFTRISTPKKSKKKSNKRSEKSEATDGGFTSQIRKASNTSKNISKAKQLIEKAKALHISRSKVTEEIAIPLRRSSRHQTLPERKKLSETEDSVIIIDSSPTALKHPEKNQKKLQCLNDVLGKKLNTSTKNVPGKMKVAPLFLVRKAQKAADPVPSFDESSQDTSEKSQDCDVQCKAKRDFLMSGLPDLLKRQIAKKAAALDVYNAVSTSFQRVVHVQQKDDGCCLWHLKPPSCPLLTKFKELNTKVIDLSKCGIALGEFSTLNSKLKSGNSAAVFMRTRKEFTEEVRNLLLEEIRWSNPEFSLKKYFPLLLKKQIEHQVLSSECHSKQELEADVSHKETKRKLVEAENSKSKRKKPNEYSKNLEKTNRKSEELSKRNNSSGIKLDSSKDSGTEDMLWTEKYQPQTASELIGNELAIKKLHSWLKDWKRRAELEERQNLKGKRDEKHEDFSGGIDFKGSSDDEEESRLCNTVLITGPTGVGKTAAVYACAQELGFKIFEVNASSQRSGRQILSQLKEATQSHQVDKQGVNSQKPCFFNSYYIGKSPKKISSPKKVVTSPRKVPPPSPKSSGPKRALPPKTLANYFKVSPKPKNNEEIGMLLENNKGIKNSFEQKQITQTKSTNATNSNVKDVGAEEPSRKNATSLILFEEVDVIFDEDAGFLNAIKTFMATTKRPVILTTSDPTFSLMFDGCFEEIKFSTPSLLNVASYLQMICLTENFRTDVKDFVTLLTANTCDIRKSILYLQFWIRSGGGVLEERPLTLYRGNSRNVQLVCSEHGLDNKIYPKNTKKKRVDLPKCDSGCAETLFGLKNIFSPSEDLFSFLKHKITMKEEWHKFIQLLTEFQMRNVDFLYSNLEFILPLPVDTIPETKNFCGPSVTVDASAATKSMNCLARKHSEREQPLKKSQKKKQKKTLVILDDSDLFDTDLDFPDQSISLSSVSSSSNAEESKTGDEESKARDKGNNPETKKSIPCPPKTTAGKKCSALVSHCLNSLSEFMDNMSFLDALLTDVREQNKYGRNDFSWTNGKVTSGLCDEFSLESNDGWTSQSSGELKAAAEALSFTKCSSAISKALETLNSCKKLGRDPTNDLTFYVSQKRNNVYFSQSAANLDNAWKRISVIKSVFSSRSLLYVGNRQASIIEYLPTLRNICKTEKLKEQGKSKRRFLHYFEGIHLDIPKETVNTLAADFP
Sequence of Estrogen receptor (Homo sapiens) (P03372 whole entry, looked up): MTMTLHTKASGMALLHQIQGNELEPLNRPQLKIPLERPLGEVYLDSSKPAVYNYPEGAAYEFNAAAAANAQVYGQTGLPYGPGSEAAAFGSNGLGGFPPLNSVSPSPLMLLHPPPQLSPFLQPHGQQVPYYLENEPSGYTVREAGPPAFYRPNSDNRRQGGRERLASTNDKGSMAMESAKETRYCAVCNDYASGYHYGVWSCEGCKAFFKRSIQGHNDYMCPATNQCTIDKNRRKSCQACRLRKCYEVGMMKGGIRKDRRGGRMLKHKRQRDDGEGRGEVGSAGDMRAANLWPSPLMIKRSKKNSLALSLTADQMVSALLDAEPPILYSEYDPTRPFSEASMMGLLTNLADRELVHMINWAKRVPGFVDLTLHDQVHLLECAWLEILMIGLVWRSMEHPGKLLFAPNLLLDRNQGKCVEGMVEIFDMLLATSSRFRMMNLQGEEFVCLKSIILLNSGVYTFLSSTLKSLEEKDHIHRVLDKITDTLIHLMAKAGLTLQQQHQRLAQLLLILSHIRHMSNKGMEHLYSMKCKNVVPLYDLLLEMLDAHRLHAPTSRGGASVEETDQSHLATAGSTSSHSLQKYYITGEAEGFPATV

Regarding `Fc1ccc(C(OCCN2CCN(CCCc3ccccc3)CC2)c2ccc(F)cc2)cc1`, the molecule was classed as inactive in experiment [1], in experiment [8], in experiment [11] and in [12]. Further, the Potency result in experiment [2], in [3], in experiment [4], in experiment [5], in experiment [9] and in experiment [10] was “inactive” throughout. For the same molecule, the Potency in experiment [6] is 23.1 µM (active). The activation in experiment [7] is -5.62% (inactive).
For the molecule `c1ccc(C2CC2)c(OCC2=NCCN2)c1`, the outcome in experiment [1], in experiment [8] and in experiment [12] was inactive. The Potency entry in [2], in experiment [3], in experiment [4], in experiment [5], in experiment [6] and in experiment [13] was “inactive” throughout. The Potency result in [14], in [9], in experiment [10] and in [15] was “inactive” in each case. For the same molecule, in [7], the activation was 0.562% (inactive). Further, the viability change in experiment [13] is 5.58%.
Turning to `CNCC(O)c1ccc(O)cc1` (stereo unspecified), the call in experiment [1], in experiment [8] and in [16] was inactive. Also, the Potency entry in experiment [2], in experiment [3], in experiment [4], in [5], in experiment [6] and in experiment [13] was “inactive” each time. The Potency entry in experiment [14], in [9], in experiment [10], in experiment [15] and in experiment [17] was “inactive” each time. The activation in experiment [7] is 1.12% (inactive). For the same molecule, the viability change in [13] was -6.1%.
For `NCC(O)c1ccc(O)cc1` (stereo unspecified), the molecule was classed as inactive in experiment [1], in experiment [8] and in experiment [11]. In addition, the Potency result in [2], in experiment [3], in experiment [4], in [5], in [6] and in experiment [13] was “inactive” each time. In addition, the Potency entry in experiment [14], in [9], in experiment [10] and in [15] was “inactive” throughout. In addition, the activation in experiment [7] was 0.812% (inactive). The viability change in [13] turned out to be 0.943%.
Take `Clc1cccc(N2CCNCC2)c1`: the result in experiment [1], in [8] and in experiment [12] was inactive. Further, the Potency entry in [14] and in experiment [15] was “inactive” each time.
Regarding `COc1ccc(C(CN(C)C)C2(O)CCCCC2)cc1` (stereo unspecified), the Potency entry in [2], in experiment [3], in experiment [4], in [5], in experiment [6] and in experiment [13] was “inactive” throughout. For the same molecule, the Potency entry in experiment [9], in [10] and in experiment [15] was “inactive” in each case. Besides, the molecule was called inactive in [18] and in experiment [11]. The viability change in experiment [13] came out at 3.45%.
As to `Nc1ccncc1`, the molecule was classed as inactive in experiment [1], in [8], in experiment [11], in [12], in experiment [16] and in [20]. Besides, the Potency result in [2], in experiment [3], in [4], in experiment [5], in [6] and in experiment [13] was “inactive” in each case. The Potency entry in [14], in experiment [9], in [10], in experiment [15] and in experiment [17] was “inactive” throughout. For the same molecule, the results for the activation in [7] and in experiment [19] were 1.19% (inactive) and -4.84% (inactive), respectively. Further, the viability change in [13] was -2.07%.
Turning to `CCn1cc(C(=O)O)c(=O)c2ccc(C)nc21`, the molecule was classed as inactive in experiment [1], in experiment [8] and in experiment [11]. Besides, in experiment [7], the activation is 1.06% (inactive). The Potency entry in [14] and in experiment [17] was “inactive” in each case.
